Experimental findings from PubChem BioAssay AID1645838 (ICCB-Longwood Screening Facility, Harvard Medical School, 2021) are described below.

Where “and” joins values, the source holds several entries; their conditions need not be identical. Equal entries are not always repeated. About 100 (5%) of roughly 2,000 compounds were called active. The sample holds actives, similar compounds and a random draw of the others, so the mix is not that of the screen. No stated cut-off is given here; in the data, active means z-score above about 2; inactive means the rest. The source holds several records for some structures; these can differ, active in one and inactive in another.

The nature of the experiment: modulators of mitochondrial supercomplex assembly, cell-based, luminescence, Hoechst nuclei count (AID 1645838).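 On all read-outs here: control cybrid cells.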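 On z-score: higher means more mitochondrial supercomplex formation.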 The conditions noted are these: Cells, luminescence/Hoechst cell count ratio, supercomplex reporter; for z-score: stronger effect = higher value; for cell count: measured here: cell number, Hoechst nuclei count.
[1] abbreviates: library stock concentration (final well concentration not given) 46 uM.
[2] abbreviates: library stock concentration (final well concentration not given) 278 uM.
[3] abbreviates: library stock concentration (final well concentration not given) 1.67 mM.
[4] abbreviates: library stock concentration (final well concentration not given) 10 mM.
Where [5] appears, read: library stock concentration (final well concentration not given) 80 uM.
Where [6] appears, read: library stock concentration (final well concentration not given) 400 uM.
Where [7] appears, read: library stock concentration (final well concentration not given) 2 mM.

For `CCCCC[C@@](C)(O)/C=C/[C@H]1C(=O)C[C@H](O)[C@@H]1C/C=C\CCCC(=O)O`, the z-score was -0.768 (inactive) and the cell count stood at 5670.
Regarding `O=c1ncccn1C1OC(CO)C(O)C1O` (stereo not given), the z-score reads like this: under setting [1], -0.336 (inactive); under setting [2], -0.313 (inactive); under setting [3], -0.302 (inactive); under setting [4], 0.386 (inactive). Besides, the cell count by setting is: under setting [1], 5670; under setting [2], 5220; under setting [3], 4780; under setting [4], 3500.
Consider `c1cc2c(cc1C1CCCCC1)c1c3n2CCNC3CCC1` (stereo not given), for which the z-score by setting is: under setting [1], -0.207 (inactive); under setting [2], -0.279 (inactive); under setting [3], 0.239 (inactive); under setting [4], 3.28 (active). Also, the cell count under setting [1] stood at 6430, the cell count under setting [2] came to 6250, the cell count under setting [3] came out at 6160 and the cell count under setting [4] was 4320.
As for `CCCCCCCC/C=C\CCCCCCCC(=O)NCCS(=O)(=O)O`, the z-score is -0.251 (inactive) and the cell count amounted to 5290.
Taken in the same sequence, the figures for `CCCCCCCCCCCCC/C=C/[C@H](O)[C@@H](CO)NC(=O)CCCCCCCCCCCCCCCCCCCCCCC` were 0.79 (inactive) and 5520.
Taken in the same sequence, the figures for `O=C(O)CCC/C=C\CC1C2CCC(O2)C1CNNC(=O)Nc1ccccc1` (stereo not given) were -0.631 (inactive) and 5630.
On to `Cc1ccc(C(=O)Nc2cccc(C(F)(F)F)c2)cc1Nc1cncc(C(N)=O)c1`, for which the z-score is, setting by setting: under setting [5], -0.656 (inactive); under setting [6], -0.351 (inactive); under setting [7], -0.861 (inactive); under setting [4], -0.825 (inactive). Also, the cell count is, setting by setting: under setting [5], 4950; under setting [6], 4630; under setting [7], 5070; under setting [4], 4410.
Regarding `Cc1ccc(C(=O)Nc2cccc(C(F)(F)F)c2)cc1Nc1nc(-c2cccnc2)nc2c1cnn2C`, the outcome (library stock 10 mM) was “inactive; censored for cell count”. For the same molecule, the z-score runs as follows: under setting [5], -0.121 (inactive); under setting [6], 0.0935 (inactive); under setting [7], 1.5 (inactive). The cell count was 5540 under setting [5], 5440 under setting [6] and 3810 under setting [7].
In the case of `Cc1ccc(NC(=O)c2cccc(C(C)(C)C#N)c2)cc1Nc1ccc2ncn(C)c(=O)c2c1`, under “library stock 10 mM”, the outcome is “inactive; censored for cell count”. Also, the z-score is, setting by setting: under setting [1], -0.155 (inactive); under setting [5], 1.5 (inactive); under setting [2], 0.171 (inactive); under setting [6], 1.71 (inactive); under setting [3], 0.888 (inactive); under setting [7], 2.43 (active). Further, under setting [4], the z-score is 3.11 (active). For the same molecule, the cell count stood at 6500 under setting [1]; 3700 under setting [5]; 6060 under setting [2]; 3410 under setting [6]; 4330 under setting [3]; 2280 under setting [7]. Further, the cell count under setting [4] came to 1960.
`CCCCC(C)(C)[C@H](O)/C=C/[C@@H]1[C@@H](C/C=C\CCCC(=O)O)[C@@H](O)C[C@H]1O`: the z-score is -0.23 (inactive) and the cell count turned out to be 5200.
Taken in the same sequence, the figures for `CCCCC/C=C\C=C\C(O)CCCCCCCC(=O)OC[C@@H](COC(=O)CCCCCCC/C=C\C=C\C(O)CCCCC)OC(=O)CCCCCCC/C=C\C=C\C(O)CCCCC` (stereo not given in full) were -0.295 (inactive) and 5700.
For the molecule `CC(=O)c1ccc2c(c1)c1cc(C(C)=O)ccc1n2CCNC(C)C`, the outcome is “inactive; censored for cell count” (library stock 2 mM) and “inactive; censored for cell count” (library stock 10 mM). Besides, the z-score runs as follows: under setting [5], 0.38 (inactive); under setting [6], 4.83 (active). In addition, the cell count reads like this: under setting [5], 5240; under setting [6], 2850.
With `CCCCCC(=O)CC[C@@H]1[C@@H](C/C=C\CCCC(=O)O)[C@@H](O)C[C@H]1O`, the z-score is 0.125 (inactive) and the cell count worked out at 5560.
For the molecule `CCCCCCCCCCCCCCCCCCOC[C@H](COP(=O)([O-])OCC[N+](C)(C)C)OC(C)=O`, the z-score was -1.9 (inactive) and the cell count amounted to 5980.
`CCN(CC)Cc1ccc(C(=O)N(CCc2ccccc2OC)C2CCNC2)cc1` (stereo not given): the z-score reads like this: under setting [5], 0.157 (inactive); under setting [6], 0.267 (inactive); under setting [7], 0.915 (inactive); under setting [4], 3.1 (active). The cell count reads like this: under setting [5], 5850; under setting [6], 5490; under setting [7], 4680; under setting [4], 3340.
`C[C@@H]1C[C@H]2O[C@@H]2/C=C\C=C\C(=O)Cc2c(Cl)c(O)cc(O)c2C(=O)O1`: the outcome is “inactive; censored for cell count”.
With `CCOc1cc(CC(=O)NC(CC(C)C)c2ccccc2N2CCCCC2)ccc1C(=O)O` (stereo not given), the z-score under setting [1] is -0.125 (inactive), the z-score under setting [2] was -0.238 (inactive), the z-score under setting [3] was -0.332 (inactive) and the z-score under setting [4] is -0.204 (inactive). The cell count runs as follows: under setting [1], 4820; under setting [2], 5070; under setting [3], 5220; under setting [4], 4740.
With `O=C(O)C1CCC(c2cc3cccnc3c(-c3cccc(F)c3)n2)CC1` (stereo not given), the z-score reads like this: under setting [1], 0.62 (inactive); under setting [2], 1.24 (inactive); under setting [3], 1.5 (inactive); under setting [4], 1.76 (inactive). Moreover, the cell count under setting [1] was found to be 6220, the cell count under setting [2] came out at 6290, the cell count under setting [3] stood at 5980 and the cell count under setting [4] was 6420.
With `COc1cccc2cc(-c3nc(C4CCC(C(=O)O)CC4)n4ncnc(N)c34)[nH]c12` (stereo not given), the outcome (library stock 10 mM) is “inactive; censored for cell count”. Also, the z-score was -0.563 (inactive) and 0.107 (inactive) under setting [5]; -0.188 (inactive) and 0.529 (inactive) under setting [6]; 1.25 (inactive) and 2.27 (active) under setting [7]. Moreover, the cell count was 4660 and 5660 under setting [5]; 3600 and 4570 under setting [6]; 2190 and 2510 under setting [7].
Take `COc1ccc(/C=C/c2cc(O)cc(O)c2)cc1O`: the outcome was “inactive; censored for cell count”.
Turning to `CN(c1ccccc1CNc1nc(Nc2ccc3c(c2)CC(=O)N3)ncc1C(F)(F)F)S(C)(=O)=O`, the outcome (library stock 2 mM) was “inactive; censored for cell count” and the outcome (library stock 10 mM) was “inactive; censored for cell count”. Also, the z-score reads like this: under setting [5], 0.0927 (inactive); under setting [6], 0.505 (inactive). For the same molecule, the cell count was 4980 under setting [5] and 4440 under setting [6].
For the molecule `C=CCn1c(=O)c2cnc(Nc3ccc(N4CCN(C)CC4)cc3)nc2n1-c1cccc(C(C)(C)O)n1`, the outcome was “inactive; censored for cell count” (library stock 1.67 mM) and “inactive; censored for cell count” (library stock 10 mM). In addition, the z-score under setting [1] was -0.147 (inactive) and the z-score under setting [2] is -0.118 (inactive). Also, the cell count reads like this: under setting [1], 4940; under setting [2], 4830.
On to `Cc1cnc(Nc2ccc(OCCN3CCCC3)cc2)nc1Nc1cccc(S(=O)(=O)NC(C)(C)C)c1`, for which the outcome (library stock 10 mM) is “inactive; censored for cell count”. Further, the z-score by setting is: under setting [1], -0.00359 (inactive); under setting [2], -0.105 (inactive); under setting [3], 5.46 (active). Besides, the cell count was found to be 4980 under setting [1], 5010 under setting [2] and 2610 under setting [3].
